# Experimental data published in ChEMBL document CHEMBL2218924, “A broad activity screen in support of a chemogenomic map for kinase signalling research and drug discovery” (Biochem J, 2013).
# How the values were obtained:
# [1] = target: T1, Serine/threonine-protein kinase TBK1 (Homo sapiens) (UniProt Q9UHD2); conditions: at 10 µM
# T1 sequence (whole entry): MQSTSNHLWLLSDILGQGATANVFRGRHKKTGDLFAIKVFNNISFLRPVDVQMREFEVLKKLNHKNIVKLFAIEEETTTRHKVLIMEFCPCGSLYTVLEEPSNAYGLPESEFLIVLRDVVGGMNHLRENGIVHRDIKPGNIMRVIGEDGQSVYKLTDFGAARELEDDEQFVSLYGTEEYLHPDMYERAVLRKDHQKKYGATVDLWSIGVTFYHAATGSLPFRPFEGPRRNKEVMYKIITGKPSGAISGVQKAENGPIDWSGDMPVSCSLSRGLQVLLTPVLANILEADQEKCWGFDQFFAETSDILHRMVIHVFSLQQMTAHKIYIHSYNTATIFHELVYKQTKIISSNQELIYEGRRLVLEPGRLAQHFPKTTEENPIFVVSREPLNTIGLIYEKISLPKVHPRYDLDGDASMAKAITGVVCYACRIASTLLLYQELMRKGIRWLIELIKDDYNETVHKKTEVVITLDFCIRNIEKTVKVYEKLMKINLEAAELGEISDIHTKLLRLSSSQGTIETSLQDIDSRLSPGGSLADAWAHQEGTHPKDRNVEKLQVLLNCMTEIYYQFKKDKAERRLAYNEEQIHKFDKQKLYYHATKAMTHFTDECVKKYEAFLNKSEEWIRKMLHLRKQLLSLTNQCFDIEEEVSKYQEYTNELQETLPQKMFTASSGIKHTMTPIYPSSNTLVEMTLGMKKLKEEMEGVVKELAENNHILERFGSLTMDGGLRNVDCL
# [2] = target: T2, TGF-beta receptor type-1 (Homo sapiens) (UniProt P36897); conditions: at 1 µM
# T2 sequence (whole entry): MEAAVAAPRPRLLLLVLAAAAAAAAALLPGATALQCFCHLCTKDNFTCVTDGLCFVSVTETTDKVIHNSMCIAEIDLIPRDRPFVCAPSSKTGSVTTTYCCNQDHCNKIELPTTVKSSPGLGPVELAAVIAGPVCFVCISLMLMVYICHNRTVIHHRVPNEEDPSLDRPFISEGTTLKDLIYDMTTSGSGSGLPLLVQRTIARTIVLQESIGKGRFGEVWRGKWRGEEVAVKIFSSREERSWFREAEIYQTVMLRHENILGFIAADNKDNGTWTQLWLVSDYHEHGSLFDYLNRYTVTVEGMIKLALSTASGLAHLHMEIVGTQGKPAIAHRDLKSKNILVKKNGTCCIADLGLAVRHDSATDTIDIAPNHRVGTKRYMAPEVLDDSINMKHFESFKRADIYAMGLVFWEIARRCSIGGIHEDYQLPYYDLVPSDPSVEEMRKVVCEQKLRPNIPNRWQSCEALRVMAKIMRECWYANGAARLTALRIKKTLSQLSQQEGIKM
# [3] = target: T2, TGF-beta receptor type-1 (Homo sapiens); conditions: at 10 µM
# [4] = target: Insulin-like growth factor 1 receptor (Homo sapiens) (UniProt P08069); conditions: at 1 µM
# [5] = target: Insulin-like growth factor 1 receptor (Homo sapiens) (UniProt P08069); conditions: at 10 µM
# [6] = target: T3, Inhibitor of nuclear factor kappa-B kinase subunit alpha (Homo sapiens) (UniProt O15111); conditions: at 1 µM
# T3 sequence (whole entry): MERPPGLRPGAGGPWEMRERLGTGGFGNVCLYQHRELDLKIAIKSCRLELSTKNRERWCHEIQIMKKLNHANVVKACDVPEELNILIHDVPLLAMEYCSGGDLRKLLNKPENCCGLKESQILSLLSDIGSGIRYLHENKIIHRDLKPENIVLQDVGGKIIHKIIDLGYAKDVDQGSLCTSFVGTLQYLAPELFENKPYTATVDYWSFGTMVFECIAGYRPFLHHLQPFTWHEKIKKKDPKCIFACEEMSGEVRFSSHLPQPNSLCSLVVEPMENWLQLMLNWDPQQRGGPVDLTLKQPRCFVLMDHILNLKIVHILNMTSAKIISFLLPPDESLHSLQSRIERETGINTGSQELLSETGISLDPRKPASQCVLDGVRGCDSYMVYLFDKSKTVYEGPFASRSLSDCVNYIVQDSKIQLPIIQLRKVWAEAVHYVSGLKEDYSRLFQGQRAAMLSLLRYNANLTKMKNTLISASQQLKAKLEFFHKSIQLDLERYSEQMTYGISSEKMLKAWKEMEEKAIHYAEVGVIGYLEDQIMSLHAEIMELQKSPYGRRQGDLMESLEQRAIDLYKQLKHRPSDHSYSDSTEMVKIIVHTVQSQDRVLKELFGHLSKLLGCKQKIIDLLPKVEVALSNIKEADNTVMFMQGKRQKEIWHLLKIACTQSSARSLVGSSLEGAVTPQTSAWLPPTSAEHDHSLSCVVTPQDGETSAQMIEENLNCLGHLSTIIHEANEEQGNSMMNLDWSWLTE
# [7] = target: T3, Inhibitor of nuclear factor kappa-B kinase subunit alpha (Homo sapiens); conditions: at 10 µM
# [8] = target: T4, Inhibitor of nuclear factor kappa-B kinase subunit beta (Homo sapiens) (UniProt O14920); conditions: at 1 µM
# T4 sequence (whole entry): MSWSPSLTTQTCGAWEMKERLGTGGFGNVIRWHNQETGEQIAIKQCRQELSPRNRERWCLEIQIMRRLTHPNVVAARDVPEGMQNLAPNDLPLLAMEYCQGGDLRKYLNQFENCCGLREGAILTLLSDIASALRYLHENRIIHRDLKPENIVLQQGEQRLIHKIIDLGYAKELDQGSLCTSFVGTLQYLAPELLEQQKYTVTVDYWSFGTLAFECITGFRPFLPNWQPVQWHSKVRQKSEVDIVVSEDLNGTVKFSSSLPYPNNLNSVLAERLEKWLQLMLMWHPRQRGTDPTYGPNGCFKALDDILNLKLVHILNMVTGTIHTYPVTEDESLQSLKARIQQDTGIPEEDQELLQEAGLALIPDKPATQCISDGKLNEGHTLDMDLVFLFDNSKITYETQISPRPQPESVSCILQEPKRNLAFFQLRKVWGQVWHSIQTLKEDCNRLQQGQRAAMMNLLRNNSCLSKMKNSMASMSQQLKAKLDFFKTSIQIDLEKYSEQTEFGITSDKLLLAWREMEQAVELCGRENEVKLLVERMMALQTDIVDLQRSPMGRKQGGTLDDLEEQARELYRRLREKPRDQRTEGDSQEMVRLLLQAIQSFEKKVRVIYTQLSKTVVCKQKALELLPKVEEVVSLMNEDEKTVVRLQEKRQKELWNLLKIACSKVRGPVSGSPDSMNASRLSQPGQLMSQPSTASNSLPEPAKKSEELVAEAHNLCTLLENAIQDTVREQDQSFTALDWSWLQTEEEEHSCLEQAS
# [9] = target: T4, Inhibitor of nuclear factor kappa-B kinase subunit beta (Homo sapiens); conditions: at 10 µM
# [10] = target: Insulin receptor (Homo sapiens) (UniProt P06213); conditions: at 1 µM
# Insulin receptor (Homo sapiens), sequence (P06213 28-758 limits assumed): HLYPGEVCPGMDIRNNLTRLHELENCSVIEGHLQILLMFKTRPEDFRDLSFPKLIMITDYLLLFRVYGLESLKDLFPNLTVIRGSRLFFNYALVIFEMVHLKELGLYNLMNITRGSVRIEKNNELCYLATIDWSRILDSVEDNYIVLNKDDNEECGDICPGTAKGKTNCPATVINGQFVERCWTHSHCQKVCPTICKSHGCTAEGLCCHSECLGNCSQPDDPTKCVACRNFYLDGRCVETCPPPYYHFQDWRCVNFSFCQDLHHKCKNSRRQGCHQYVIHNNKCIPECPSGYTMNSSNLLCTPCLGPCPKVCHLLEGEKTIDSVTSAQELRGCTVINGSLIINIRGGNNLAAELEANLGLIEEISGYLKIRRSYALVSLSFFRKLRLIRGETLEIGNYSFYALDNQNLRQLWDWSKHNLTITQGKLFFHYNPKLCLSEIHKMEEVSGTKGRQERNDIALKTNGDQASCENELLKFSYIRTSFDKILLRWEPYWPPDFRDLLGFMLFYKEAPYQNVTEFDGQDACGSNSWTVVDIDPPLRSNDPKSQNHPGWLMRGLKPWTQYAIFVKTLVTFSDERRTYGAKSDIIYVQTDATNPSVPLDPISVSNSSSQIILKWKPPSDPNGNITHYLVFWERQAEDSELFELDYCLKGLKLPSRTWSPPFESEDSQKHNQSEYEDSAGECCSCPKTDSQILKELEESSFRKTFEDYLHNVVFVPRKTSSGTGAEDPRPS
# Insulin receptor (Homo sapiens), sequence (P06213 763-1382 limits assumed): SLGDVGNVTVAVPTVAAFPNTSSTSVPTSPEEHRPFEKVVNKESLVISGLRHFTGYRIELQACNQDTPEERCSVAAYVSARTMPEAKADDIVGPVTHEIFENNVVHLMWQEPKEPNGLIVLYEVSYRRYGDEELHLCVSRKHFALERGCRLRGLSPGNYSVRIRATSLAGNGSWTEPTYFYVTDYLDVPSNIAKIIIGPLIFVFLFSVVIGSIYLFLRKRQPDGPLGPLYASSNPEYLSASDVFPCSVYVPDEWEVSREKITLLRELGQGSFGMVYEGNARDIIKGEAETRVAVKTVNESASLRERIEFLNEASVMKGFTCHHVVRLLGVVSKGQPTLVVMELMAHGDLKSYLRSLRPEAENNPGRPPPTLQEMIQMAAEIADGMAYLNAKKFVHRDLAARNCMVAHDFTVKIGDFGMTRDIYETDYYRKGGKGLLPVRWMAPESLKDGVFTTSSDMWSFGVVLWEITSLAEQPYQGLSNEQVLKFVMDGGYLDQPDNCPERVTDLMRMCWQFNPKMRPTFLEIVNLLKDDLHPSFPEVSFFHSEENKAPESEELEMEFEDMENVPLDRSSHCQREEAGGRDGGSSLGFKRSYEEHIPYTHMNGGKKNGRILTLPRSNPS
# Insulin-like growth factor 1 receptor (Homo sapiens), sequence (P08069 31-736 limits assumed): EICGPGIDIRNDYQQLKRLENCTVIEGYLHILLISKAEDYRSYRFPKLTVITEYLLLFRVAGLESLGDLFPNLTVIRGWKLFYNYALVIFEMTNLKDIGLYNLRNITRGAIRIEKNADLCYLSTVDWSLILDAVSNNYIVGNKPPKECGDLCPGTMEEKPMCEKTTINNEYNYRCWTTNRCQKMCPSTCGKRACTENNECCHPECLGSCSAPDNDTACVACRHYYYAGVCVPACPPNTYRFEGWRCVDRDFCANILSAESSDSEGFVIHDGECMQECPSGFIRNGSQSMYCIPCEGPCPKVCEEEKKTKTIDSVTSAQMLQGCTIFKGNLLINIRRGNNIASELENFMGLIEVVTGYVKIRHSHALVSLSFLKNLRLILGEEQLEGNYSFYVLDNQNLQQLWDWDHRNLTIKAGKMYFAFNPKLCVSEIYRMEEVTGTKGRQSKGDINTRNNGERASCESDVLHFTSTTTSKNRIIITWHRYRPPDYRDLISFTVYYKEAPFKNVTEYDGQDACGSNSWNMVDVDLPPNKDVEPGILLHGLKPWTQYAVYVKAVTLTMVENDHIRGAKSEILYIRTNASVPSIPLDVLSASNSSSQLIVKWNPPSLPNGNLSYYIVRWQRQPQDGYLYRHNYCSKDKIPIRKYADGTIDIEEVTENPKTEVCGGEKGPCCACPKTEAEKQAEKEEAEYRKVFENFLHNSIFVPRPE
# Insulin-like growth factor 1 receptor (Homo sapiens), sequence (P08069 741-1367 limits assumed): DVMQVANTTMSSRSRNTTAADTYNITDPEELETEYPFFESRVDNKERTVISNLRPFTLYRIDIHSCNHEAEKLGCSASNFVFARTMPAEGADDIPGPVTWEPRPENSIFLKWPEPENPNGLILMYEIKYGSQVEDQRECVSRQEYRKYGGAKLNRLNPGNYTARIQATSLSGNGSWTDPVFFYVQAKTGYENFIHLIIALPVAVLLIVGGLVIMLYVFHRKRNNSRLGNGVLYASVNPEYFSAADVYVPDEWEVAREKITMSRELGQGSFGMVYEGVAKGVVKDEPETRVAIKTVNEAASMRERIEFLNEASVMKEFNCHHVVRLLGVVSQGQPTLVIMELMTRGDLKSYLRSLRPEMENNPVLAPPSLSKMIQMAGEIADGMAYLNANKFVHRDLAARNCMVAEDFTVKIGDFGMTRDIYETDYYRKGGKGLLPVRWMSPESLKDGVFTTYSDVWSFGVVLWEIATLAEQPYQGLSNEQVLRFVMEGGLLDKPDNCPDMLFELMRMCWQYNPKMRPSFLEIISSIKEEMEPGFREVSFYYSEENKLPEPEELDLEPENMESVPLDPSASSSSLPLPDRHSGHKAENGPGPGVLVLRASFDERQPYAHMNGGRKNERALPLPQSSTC
compound,measurement,setting,value
CC#CC(=O)Nc1cc2c(Nc3ccc(F)c(Cl)c3)ncnc2cn1,residual activity,[1],72%
same,residual activity,[2],74%
same,residual activity,[3],89%
same,residual activity,[4],98%
same,residual activity,[5],93%
same,residual activity,[6],97%
same,residual activity,[7],95%
same,residual activity,[8],96%
same,residual activity,[9],96%
same,residual activity,[10],101%
